Test results from PubChem BioAssay AID488864 (Broad Institute, 2010).
Entries with a potency or affinity are not part of this list. Active and inactive are the calls of the source.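 How the source made its calls: active means ATP signal reduced by compound, with fitted active dose under ten times the top valid tested dose; inactive means the rest, compounds that increase ATP levels included.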

Assay: INS-1E beta-cell viability without cytokines, dose response, cytotoxicity control for beta-cell cytokine protection project, CellTiter-Glo luminescence, dry powder (AID 488864)
Settings: INS-1E rat beta cells, 48 h, no cytokines; series mostly up to 26 µM

Question: For COc1ccc(S(=O)(=O)N(C)C[C@@H]2Oc3c(NC(=O)c4ccncc4)cccc3C(=O)N([C@@H](C)CO)C[C@H]2C)cc1, which outcome is on record?
Answer: inactive

Question: For C[C@@H]1CN([C@@H](C)CO)C(=O)c2cccc(NC(=O)Nc3cccc4ccccc34)c2O[C@H]1CN(C)S(=O)(=O)c1cccc(F)c1, which outcome is on record?
Answer: inactive

Question: For COc1ccc(S(=O)(=O)N(C)C[C@@H]2Oc3c(NC(=O)C4CCOCC4)cccc3C(=O)N([C@@H](C)CO)C[C@H]2C)cc1, which outcome is on record?
Answer: inactive

Question: Which outcome does the source give for C[C@@H]1CN([C@@H](C)CO)C(=O)c2cccc(NC(=O)Nc3ccc(F)cc3)c2O[C@H]1CN(C)S(=O)(=O)c1ccc(F)cc1 here?
Answer: inactive

Question: With COc1ccc(S(=O)(=O)Nc2cccc3c2O[C@@H](CN(C)S(=O)(=O)c2ccc(OC)cc2)[C@H](C)CN([C@@H](C)CO)C3=O)cc1 as the compound, how does the outcome read?
Answer: inactive

Question: For C[C@@H]1CN([C@@H](C)CO)C(=O)c2cccc(NC(=O)Nc3cccc(Cl)c3Cl)c2O[C@H]1CN(C)S(=O)(=O)c1ccc2c(c1)OCCO2, which outcome is on record?
Answer: inactive

Question: Which outcome does the source give for C[C@@H]1CN([C@H](C)CO)C(=O)c2cccc(NC(=O)Nc3ccccc3)c2O[C@H]1CN(C)S(=O)(=O)c1ccc(Cl)cc1 here?
Answer: inactive

Question: For COc1ccc(S(=O)(=O)N(C)C[C@@H]2Oc3c(NC(=O)Nc4ccc(F)cc4)cccc3C(=O)N([C@@H](C)CO)C[C@H]2C)cc1, which outcome is on record?
Answer: inactive

Question: For COc1ccc(S(=O)(=O)N(C)C[C@@H]2Oc3c(NC(=O)Nc4cccc5ccccc45)cccc3C(=O)N(C(C)C)C[C@H]2C)cc1, which outcome is on record?
Answer: inactive

Question: With COc1ccc(S(=O)(=O)N(C)C[C@@H]2Oc3c(NC(=O)Nc4cccc5ccccc45)cccc3C(=O)N([C@@H](C)CO)C[C@H]2C)c(OC)c1 as the compound, how does the outcome read?
Answer: inactive

Question: For COc1ccc(S(=O)(=O)N(C)C[C@@H]2Oc3ccc(NC(=O)Nc4cccc5ccccc45)cc3C(=O)N([C@@H](C)CO)C[C@H]2C)cc1, which outcome is on record?
Answer: inactive

Question: Which outcome does the source give for COc1ccc(S(=O)(=O)N(C)C[C@@H]2Oc3c(NC(=O)Nc4cccc5ccccc45)cccc3C(=O)N([C@H](C)CO)C[C@H]2C)cc1 here?
Answer: inactive

Question: Which outcome does the source give for C[C@@H]1CN([C@@H](C)CO)C(=O)c2cccc(NC(=O)Nc3cccc4ccccc34)c2O[C@H]1CN(C)C(=O)Nc1ccc(F)cc1 here?
Answer: inactive

Question: For CNC[C@@H]1Oc2c(NC(=O)Nc3cccc4ccccc34)cccc2C(=O)N([C@@H](C)CO)C[C@H]1C, which outcome is on record?
Answer: inactive

Question: For COc1ccc(S(=O)(=O)N(C)C[C@@H]2Oc3c(cccc3N(C)C)C(=O)N([C@@H](C)CO)C[C@H]2C)cc1, which outcome is on record?
Answer: inactive

Question: With C[C@@H]1CN([C@@H](C)CO)C(=O)c2cccc(NC(=O)Nc3cccc4ccccc34)c2O[C@H]1CN(C)S(=O)(=O)c1ccc2c(c1)OCCO2 as the compound, how does the outcome read?
Answer: inactive

Question: For COc1ccc(S(=O)(=O)N(C)C[C@H]2Oc3c(NC(=O)Nc4cccc5ccccc45)cccc3C(=O)N([C@H](C)CO)C[C@H]2C)cc1, which outcome is on record?
Answer: inactive

Question: For C[C@@H]1CN([C@@H](C)CO)C(=O)c2cccc(NC(=O)Nc3cccc4ccccc34)c2O[C@H]1CN(C)C(=O)NC1CCCCC1, which outcome is on record?
Answer: inactive

Question: For COc1ccc(S(=O)(=O)N(C)C[C@@H]2Oc3c(NC(=O)C4CC4)cccc3C(=O)N([C@@H](C)CO)C[C@H]2C)cc1, which outcome is on record?
Answer: inactive

Question: For C[C@@H]1CN([C@@H](C)CO)C(=O)c2cccc(NC(=O)Nc3cccc4ccccc34)c2O[C@H]1CN(C)S(=O)(=O)c1cn(C)cn1, which outcome is on record?
Answer: inactive

Question: With COc1ccc(S(=O)(=O)N(C)C[C@@H]2Oc3c(NS(=O)(=O)c4ccccc4)cccc3C(=O)N([C@@H](C)CO)C[C@H]2C)cc1 as the compound, how does the outcome read?
Answer: inactive

Question: With C[C@@H]1CN([C@@H](C)CO)C(=O)c2cccc(NC(=O)Nc3cccc4ccccc34)c2O[C@H]1CN(C)S(=O)(=O)c1ccccc1F as the compound, how does the outcome read?
Answer: inactive

Question: Which outcome does the source give for COc1ccc(S(=O)(=O)N(C)C[C@@H]2Oc3c(NC(=O)Nc4ccc(C(F)(F)F)cc4)cccc3C(=O)N([C@@H](C)CO)C[C@H]2C)cc1 here?
Answer: inactive

Question: For C[C@@H]1CN([C@@H](C)CO)C(=O)c2cccc(NS(=O)(=O)c3ccccc3)c2O[C@H]1CN(C)Cc1ccc(C(F)(F)F)cc1, which outcome is on record?
Answer: inactive

Question: Which outcome does the source give for Cc1ccc(S(=O)(=O)N(C)C[C@@H]2Oc3c(NC(=O)Nc4ccc(F)cc4)cccc3C(=O)N([C@@H](C)CO)C[C@H]2C)cc1 here?
Answer: inactive

Question: Which outcome does the source give for COc1ccc(S(=O)(=O)N(C)C[C@@H]2Oc3c(NC(=O)NC4CCCCC4)cccc3C(=O)N([C@@H](C)CO)C[C@H]2C)cc1 here?
Answer: inactive

Question: With C[C@@H]1CN([C@@H](C)CO)C(=O)c2cccc(NC(=O)Nc3cccc4ccccc34)c2O[C@H]1CN(C)S(=O)(=O)c1ccc2c(c1)OCO2 as the compound, how does the outcome read?
Answer: inactive

Question: With C[C@@H]1CN([C@@H](C)CO)C(=O)c2cccc(NC(=O)Nc3cccc4ccccc34)c2O[C@H]1CN(C)S(=O)(=O)c1ccc2c(c1)OCCCO2 as the compound, how does the outcome read?
Answer: inactive
